Screens deposited in PubChem by several laboratories.
Sampled rows, rich in hits. Any-hit rate of the full collection: about 3.3%.
TPT1 inhibitor – blocks Candida albicans tRNA 2'-phosphotransferase | recombinant caTPT1, FP RNA substrate dephosphorylation | inhibition, % at 5 µM | 300,000 compounds, 0.81% hits;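 active = inhibition above the mean of all tested compounds plus 3 SD, set per screening campaign, cut at about 24% in these data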;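 also: plate controls were DMSO alone for no effect and ferristatin control at 100 nM for full effect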
PHOSPHO1 block – blocks human PHOSPHO1 phosphatase activity. AID 1565. recombinant PHOSPHO1, absorbance phosphatase assay. inhibition, % at 13.3 µM. 290,000 compounds, 1.1% hits; in the data active = inhibition above about 60%
NRP1-CendR mod – modulators of CendR peptide binding to human neuropilin-1 | O14786 | FAM-RPARPAR peptide binding to NRP-1, fluorescence polarization | inhibition, % at 25 µM | 360,000 compounds, 0.85% hits | AID 602438;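 active = inhibition or corrected inhibition above about 18%, plus a signal ratio from 0.5 to 1.5, limit read from the data, passing the limit was not always enough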
Rpn11 block – inhibitors of human proteasome Rpn11 | inhibition, % at 20 µM | O00487 | 360,000 compounds, 0.59% hits | human 26S proteasome, Ub4-pepOG fluorescence polarization; 20S core pre-blocked with epoxomicin;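 active = inhibition at 20 µM, scaled to each plate's controls, above about 33%, limit read from the data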
Target sequence (O00487 whole entry, looked up): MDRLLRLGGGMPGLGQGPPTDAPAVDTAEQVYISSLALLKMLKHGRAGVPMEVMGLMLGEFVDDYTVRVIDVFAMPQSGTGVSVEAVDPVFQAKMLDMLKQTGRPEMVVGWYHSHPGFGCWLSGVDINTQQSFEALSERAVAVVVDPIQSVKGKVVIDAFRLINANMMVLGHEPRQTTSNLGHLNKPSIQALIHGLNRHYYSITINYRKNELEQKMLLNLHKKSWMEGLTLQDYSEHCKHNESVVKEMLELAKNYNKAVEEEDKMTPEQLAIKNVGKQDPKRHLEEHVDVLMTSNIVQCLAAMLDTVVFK
CTSL1 counter – blocks F. hepatica cathepsin L1 in PFM18AAP counter-screen | recombinant F. hepatica cathepsin L1, Z-Leu-Arg-MCA fluorescence | AID 1906 | 300,000 compounds, 0.49% hits | inhibition, % at 5.96 µM;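 active = inhibition above the mean of all tested compounds plus 3 SD, set per screening campaign, cut at about 17% in these data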;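 also: 0% = plate median of test compound wells and 100% = 1 µM Z-Phe-Ala-diazomethylketone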
HNF4A DNA FP – change in binding of human HNF4 alpha to DNA. P41235. AID 1224865. 360,000 compounds, 0.3% hits. activity change, % at 10 µM. HNF4a-FITC DNA binding, fluorescence polarization, 1 h; in the data active = activity change above about 30%, passing the limit was not always enough
caTPT1 confirm – confirmation of Candida albicans TPT1 inhibitors | recombinant caTPT1, fluorescence polarization, RNase T1 coupled | 2,400 compounds, 74% hits | inhibition, % at 5 µM | shares compounds with TPT1 inhibitor;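 active = inhibition above the primary screen limit, the mean inhibition of all tested compounds plus 3 SD, cut at about 25% in these data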
RNase T1 inh – blocks Aspergillus oryzae RNase T1, a TPT1 counter-screen; shares compounds with TPT1 inhibitor; RNase T1 cleavage, fluorescence polarization, 1536-well; inhibition, % at 5 µM; 2,400 compounds, 83% hits; AID 2153;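 active = inhibition above the solvent-only control well mean plus 3 SD, limit set per screening run, cut at about 23% in these data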;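 also: plate controls were DMSO wells with enzyme for no effect and wells without RNase T1 for full effect; inhibitors block cleavage so intact labeled substrate keeps polarization high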
Target sequence (P00651 whole entry, looked up): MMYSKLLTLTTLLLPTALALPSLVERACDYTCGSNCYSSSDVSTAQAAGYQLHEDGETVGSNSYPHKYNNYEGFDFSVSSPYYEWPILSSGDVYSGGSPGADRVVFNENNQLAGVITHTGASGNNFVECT
Rpn11 confirm – Rpn11 inhibition confirmation, single concentration; purified human 26S proteasome, Ub4-pepOG fluorescence polarization; proteasome pretreated with epoxomicin; shares compounds with Rpn11 block; 1,900 compounds, 29% hits; inhibition, % at 20 µM
MMP-2 counter – counter-screen for RPN11 inhibitors: inhibition of human MMP-2 | shares compounds with Rpn11 block | recombinant MMP-2, FRET peptide cleavage fluorescence | inhibition, % at 20 µM | 1,900 compounds, 4% hits;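 also: human MMP-2 activated beforehand with APMA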
Thrombin inh – counter-screen for RPN11 inhibitors: inhibition of bovine thrombin | bovine thrombin cleavage of Ub4-pepOG, fluorescence polarization | AID 602333 | 1,900 compounds, 13% hits | shares compounds with Rpn11 block | inhibition, % at 20 µM;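 active = mean inhibition at least 40% at 20 µM, or signal 3 deviations below plate average, so some actives read negative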;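 also: plate controls were thrombin with DMSO for no effect and buffer wells lacking thrombin for full effect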
Starred values were filed as active, the others as inactive; . = no result given. Rule as the data show it, unless noted: active = inhibition above about 40%; inactive = the rest.

SMILES	TPT1 inhibitor	PHOSPHO1 block	NRP1-CendR mod	Rpn11 block	CTSL1 counter	HNF4A DNA FP	caTPT1 confirm	RNase T1 inh	others
Cc1ccc(N2C(=O)NC(=O)/C(=C\c3ccsc3)C2=O)cc1C	28*	6	.	.	-4	.	52*	66*
COc1ccc(CC(=O)C2C(=O)N(C)c3ccccc32)cc1OC (configuration not stated)	.	.	1	2	.	-3	.	.
O=C1NC(=O)N(CCc2ccc(F)cc2)C(=O)/C1=C/c1ccco1	61*	-10	-52	71*	4	-17	14	15	Rpn11 confirm=29;MMP-2 counter=37;Thrombin inh=-1
Cc1cccc(N2C(=O)/C(=C/N3CCN(C(=O)c4ccco4)CC3)C(=O)NC2=S)c1	30*	29	-40	50*	-1	9	13	15	Rpn11 confirm=19;MMP-2 counter=10;Thrombin inh=14
CCCOP(=O)(OCCC)C(NC(=O)c1cc(OC)c(OC)c(OC)c1)c1ccccc1 (configuration not stated)	-2	-14	7	140*	17*	129*	.	.	Rpn11 confirm=2;MMP-2 counter=-26;Thrombin inh=-2
Cc1ccnc(-n2c(C)cc(C=C3C(=O)N(C)C(=S)N(C)C3=O)c2C)c1	52*	48	-11	47*	-1	4	24	33*	Rpn11 confirm=-5;MMP-2 counter=28;Thrombin inh=-42
O=C(N/N=C/c1c(O)n(CCc2ccccc2)c(=O)[nH]c1=O)c1ccccc1O	38*	27	-109	58*	8	27	43*	56*	Rpn11 confirm=62*;MMP-2 counter=-15;Thrombin inh=36
CN(C)c1ccc([P+](=O)c2ccc(N(C)C)cc2)cc1	-1	-4	12	4	10	-3	.	.
CCN(CC)c1ccc(C=C2C(=O)N(C)C(=S)N(C)C2=O)o1	93*	6	-41	.	2	147	102*	112*
COc1ccc(-n2c(O)c(/C(C)=N/Nc3ccccc3)c(=O)[nH]c2=O)cc1	-8	-2	-3	0	-4	5	.	.
CN(C)C=C1C(=O)N(C2CCCCC2)C(=O)N(C2CCCCC2)C1=O	29*	46	10	-1	0	0	43*	58*
O=C1CC(=O)N(c2ccc(Cl)cc2Cl)C(=O)N1	37*	-10	-54	36	3	9	16	25*
CCN(CC)CCO	.	.	6	-1	.	0	.	.
Cc1cccc(CN2CCN(CC(=O)N3CCC4(CC3)OCCO4)C2=O)c1	-8	12	6	81*	3	5	.	.	Rpn11 confirm=-18;MMP-2 counter=-3;Thrombin inh=-14
Cc1noc(C)c1COc1ccc(C(=O)NCC2(N(C)C)CCCCC2)cc1	.	.	3	-4	.	0	.	.
CC1=NCCc2c1[nH]c1cc(O)ccc21	-102	.	142	-194	3	-99	.	.
O=C(N/N=C/c1c(O)n(Cc2ccccc2)c(=O)[nH]c1=O)c1ccccc1O	5	4	-27	14	5	1	.	.
CCn1c(P(C)(=O)O)nc2cc(NC(=O)c3ccccc3F)ccc21	1	17	7	1	5	3	.	.
CCOc1ccccc1-n1c(O)c(C=Nc2ccc(N(CC)CC)cc2)c(=O)[nH]c1=O	81*	13	-75	56*	2	17	75*	89*	Rpn11 confirm=49*;MMP-2 counter=3;Thrombin inh=38
COc1cc(O)cc2c1cc([N+](=O)[O-])c1c(C(=O)O)cc3c(c12)OCO3	.	.	-18	-1	.	-3	.	.
CCCCn1c(=O)c(C(=O)Nc2ccccc2C)c(O)c2ccccc21	0	30	0	-14	-1	39*	.	.
COC(=O)C(O)(c1c(C)[nH]n(-c2ccccc2)c1=O)C(F)(F)F (configuration not stated)	3	21	-5	3	20*	5	.	.
CCOc1cccc(CNCCc2c(C)[nH]c3ccc(OC(F)(F)F)cc23)c1O	4	33	10	0	-8	1	.	.
Cc1cc(N=Nc2ccccc2C)ccc1N	0	.	22	-6	1	2	.	.
c1ccc(CN2Cc3ccccc3-n3nncc3C2)nc1	.	.	3	2	.	-3	.	.
SMILES	TPT1 inhibitor	PHOSPHO1 block	NRP1-CendR mod	Rpn11 block	CTSL1 counter	HNF4A DNA FP	caTPT1 confirm	RNase T1 inh	others
Cc1ccc(N2C(=O)NC(=O)/C(=C/c3cnc(-c4ccccc4)nc3)C2=O)cc1C	25*	-3	-9	13	2	-1	7	12
CCS(=O)(=O)NC(C)c1nnc2n1-c1ccc(Br)cc1C(c1ccccc1Cl)=NC2 (configuration not stated)	0	.	-13	-1	3	0	.	.
COc1ccc(CN2C(=O)NC(=O)/C(=C\c3ccco3)C2=O)cc1	80*	-33	-95	44*	0	-6	33*	47*	Rpn11 confirm=122*;MMP-2 counter=20;Thrombin inh=22
O=C1NC(=O)N(c2ccc3c(c2)OCO3)C(=O)/C1=C\c1ccc(-c2ccccc2C(=O)O)o1	10	-6	-55	-11	4	-16	.	.
Cc1cccc(OP(=O)(Oc2ccccc2)OC(c2ccccc2)C(F)(F)F)c1 (configuration not stated)	-1	0	8	10	1	3	.	.
COc1ccc2c3c([nH]c2c1)C(C)=NCC3	44*	4	-133	65*	-4	30	18	31*	Rpn11 confirm=40;MMP-2 counter=-2;Thrombin inh=30
COc1nc2ccccc2nc1N1CCN(C)CC1	.	48	-2	4	.	0	.	.
COc1cc(/C=C/C(=O)c2c(O)n(CCc3ccccc3)c(=O)[nH]c2=O)ccc1O	63*	9	-126	53*	3	3	69*	89*	Rpn11 confirm=61*;MMP-2 counter=5;Thrombin inh=31
O=C1OC(c2ccc([N+](=O)[O-])cc2)=N/C1=C/N1CC2CC(C1)c1cccc(=O)n1C2 (configuration not stated)	34*	14	-11	8	2	3	42*	54*
O=c1[nH]c(=O)n(C2CCCCCC2)c(O)c1C=NC1CCN(Cc2ccccc2)CC1	-11	-33	-15	11	5	9	.	.
CN1C2CNC(=O)CC1C1CCC2C1 (configuration not stated)	.	.	-7	2	.	2	.	.
O=Cc1c(C(=O)O)n(Cc2ccccc2Cl)c2ccccc12	5	-1	5	-1	4	2	.	.
